Experimental data published in PubChem BioAssay (NCI).
The panel holds about 83,000 compounds, 20% with a hit somewhere; the sample as a whole holds those more often.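 Single-dose data. Exposure time 48 hours. Values below 10 considered active.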 Active and inactive are the calls of the source.

Assays:
Test in all cases: NCI-60 one-dose screen, 48 h (100 = growth as untreated, 0 = no growth, -100 = all killed)
Conditions in all cases: 10 µM unless noted
[1] = test system: SNB-75 CNS
[2] = test system: U251 CNS
[3] = test system: PC-3 prostate
[4] = test system: SK-MEL-5 melanoma
[5] = test system: UACC-62 melanoma
[6] = test system: LOX IMVI melanoma
[7] = test system: SK-MEL-28 melanoma
[8] = test system: SK-MEL-2 melanoma
[9] = test system: EKVX NSCLC
[10] = test system: SN12C renal
[11] = test system: UO-31 renal
[12] = test system: TK-10 renal
[13] = test system: ACHN renal
[14] = test system: CAKI-1 renal
[15] = test system: A498 renal
[16] = test system: CCRF-CEM leukemia
[17] = test system: MOLT-4 leukemia
[18] = test system: SR leukemia
[19] = test system: SNB-19 CNS

Measured: growth

CN(CC(=O)N(Cc1ccc(C2CCCCC2)cc1)c1ccc(C(=O)O)cc1)S(=O)(=O)c1c(F)c(F)c(F)c(F)c1F
inactive: [1] 68.6% | [3] 10.4% | [4] 86.6% | [9] 92.1% | [10] 19% | [11] 81.2% | [12] 102% | [13] 68.7% | [14] 89.9% | [15] 93.4%
active: [2] -25.4% | [5] -7.33% | [6] -64.1% | [7] -51.8% | [8] -31.7% | [16] -28.2% | [17] -15.9% | [18] -22.1%

COc1ccc(Nc2nccc(N3CCN(c4c5ccc(Cl)cc5nc5ccc(OC)cc45)CC3)n2)cc1
inactive: [1] 67.5% | [19] 92.2% | [3] 57.9% | [5] 76.4% | [7] 105% | [10] 68.5% | [11] 47.5% | [12] 59.2% | [13] 57.8% | [14] 71.5% | [15] 62.9% | [18] 21.1%
active: [16] 4.07% | [17] -2.31%

Clc1ccc([C@@H]2C[C@@H]3Cc4cc(Br)c5ccccc5c4N2O3)c(Cl)c1
inactive: [1] 56.2% | [19] 83.8% | [2] 60.6% | [4] 93.8% | [5] 62.8% | [6] 72.1% | [7] 69.9% | [9] 108% | [10] 96.8% | [11] 64% | [12] 90.2% | [13] 81.6% | [14] 73.6% | [15] 87% | [16] 66.5% | [17] 78% | [18] 20.8%

O=C(CCc1nnc(Cn2cncn2)o1)c1nc2ccccc2[nH]1
inactive: [1] 99.1% | [19] 111% | [2] 103% | [4] 105% | [5] 97.9% | [6] 94.4% | [7] 105% | [9] 116% | [10] 92.6% | [11] 92.4% | [12] 108% | [13] 113% | [14] 102% | [15] 96% | [16] 96.4% | [17] 92.4% | [18] 82%

CC(=O)c1nc2ccccc2n1CCn1cc(CC(N)C(=O)O)c2ccccc21 (stereo not drawn)
inactive: [1] 74.7% | [19] 92.6% | [2] 102% | [4] 96.1% | [5] 79.5% | [6] 89.4% | [7] 109% | [9] 82.4% | [10] 93.7% | [11] 69.4% | [12] 102% | [14] 95.9% | [15] 116% | [16] 82.9% | [17] 83.9% | [18] 90.7%

COc1ccc(Nc2ccnc(NCCCNc3ccnc4cc(Cl)ccc34)n2)cc1
active: [1] -75.5% | [19] 7.11% | [2] -84.3% | [5] -91.2% | [6] -80.4% | [7] -93.6% | [8] -86.4% | [10] -21.5% | [11] -71.8% | [12] -72.3% | [13] -96.8% | [14] -40.3% | [15] -7.79% | [16] -19.3% | [17] -21.1%

COC(=O)CC1=C(C)/C(=C/c2[nH]c(-c3ccc[nH]3)cc2OC)N=C1C
active: [1] -38.6% | [2] 5.15% | [4] -92.8% | [5] -46.5% | [6] -57.6% | [7] -3.01% | [11] -68.9% | [12] 6.46% | [13] -13.4% | [15] -5.38% | [16] -13.5% | [17] -49% | [18] -47.8%
inactive: [19] 32.3% | [9] 27.9% | [10] 21.4%

COc1ccc(/C=N\Nc2ccc([N+](=O)[O-])cn2)cc1OC
inactive: [19] 39.7% | [5] 81.7% | [6] 68.7% | [7] 79.5% | [9] 63.6% | [10] 26.2% | [14] 43.1% | [16] 124% | [17] 101% | [18] 52.9%
active: [1] -0.426% | [2] -18.5% | [11] -11.9% | [12] -63.4% | [13] -3.48% | [15] -26.2%

CCCn1cnc2c1c(=O)n(CCCCC(C)=O)c(=O)n2C
inactive: [19] 120% | [2] 95.5% | [3] 99.2% | [4] 104% | [5] 104% | [6] 98.2% | [7] 114% | [8] 108% | [9] 108% | [10] 124% | [11] 80.9% | [12] 114% | [13] 101% | [14] 103% | [16] 109% | [17] 92% | [18] 87.5%

CC(=O)Nc1ccc2c(c1)Cc1c(F)c(F)c(F)c(F)c1-2
inactive: [1] 44% | [19] 90.3% | [2] 78.8% | [4] 84.7% | [5] 77.4% | [6] 80.3% | [9] 70.3% | [10] 90.2% | [11] 58.1% | [13] 87.5% | [15] 69.1% | [16] 58.9% | [17] 99.4% | [18] 52%
active: [8] -27.7%

CN(C)c1cccc2c(S(=O)(=O)N[C@H]3CC[C@H]4[C@@H]5CCc6cc(O)ccc6[C@H]5CC[C@]34C)cccc12
inactive: [1] 40.4% | [19] 62.5% | [3] 16.1% | [4] 41.5% | [5] 49.9% | [7] 54.7% | [10] 25.4% | [11] 10.7% | [12] 51.1% | [13] 30.8% | [14] 15.5% | [15] 49% | [17] 17.3%
active: [18] -16.1%

CC1=NN(c2ccccc2Cl)C(=O)/C1=C\c1cn(S(=O)(=O)c2ccc(C)cc2)c2ccccc12
inactive: [1] 89.3% | [19] 114% | [2] 103% | [4] 106% | [5] 86.5% | [6] 97.4% | [7] 125% | [9] 98% | [10] 97.5% | [11] 78.2% | [12] 167% | [14] 87.8% | [15] 117% | [16] 135% | [17] 173%

Cc1[nH]n(C(N)=S)c(=O)c1N=Nc1ccc(F)c(Cl)c1
inactive: [1] 119% | [19] 164% | [2] 108% | [4] 95% | [5] 84.6% | [6] 110% | [7] 116% | [9] 96.6% | [10] 95.8% | [11] 73.9% | [12] 125% | [13] 104% | [14] 103% | [15] 128% | [17] 76.9% | [18] 80.2%

N=C(N)/N=C(\CCc1nc2ccccc2[nH]1)c1nc2ccccc2[nH]1
inactive: [1] 82.5% | [19] 93.6% | [2] 103% | [5] 82.2% | [6] 85.4% | [7] 100% | [9] 92.7% | [10] 85.6% | [11] 67.6% | [12] 105% | [13] 92.3% | [14] 93.6% | [15] 111% | [16] 99.5% | [17] 107% | [18] 83.9%

CN=C(NC)N/N=C(C)\C=N\NC(=NC)NC
inactive: [19] 99.4% | [2] 98.8% | [3] 94.8% | [5] 97.5% | [6] 109% | [7] 110% | [8] 117% | [9] 101% | [10] 96.4% | [11] 83.7% | [12] 127% | [13] 101% | [14] 89.1% | [15] 96.3% | [16] 106% | [17] 101%

C=CCOc1ccc2c(c1)CC[C@@H]1[C@@H]2CC[C@@]2(C)[C@H]1CC[C@]2(C)O
inactive: [1] 93.3% | [19] 110% | [2] 74.7% | [4] 95.3% | [5] 85% | [6] 76.2% | [7] 97.2% | [9] 82% | [10] 96.7% | [11] 92.6% | [12] 56.7% | [13] 85.8% | [14] 75.4% | [15] 90.5% | [16] 70.7% | [17] 72.5% | [18] 58%

CC(NC(=O)C(C)Oc1ccc(Cl)cc1Cl)C(=O)O (stereo not drawn)
inactive: [19] 96.2% | [2] 105% | [3] 102% | [4] 101% | [5] 91.7% | [7] 113% | [8] 97.4% | [9] 95.8% | [10] 73.3% | [11] 78.1% | [12] 125% | [13] 109% | [14] 101% | [15] 113% | [17] 139% | [18] 137%
active: [16] -9.97%

COc1ccc(COC(C)=O)cc1
inactive: [1] 114% | [19] 114% | [2] 107% | [4] 108% | [5] 111% | [7] 113% | [9] 113% | [10] 124% | [11] 97.2% | [12] 126% | [13] 99.1% | [14] 105% | [15] 88.7% | [16] 86.4% | [17] 107% | [18] 112%

Clc1ccccc1[C@@H]1C[C@@H]2Cc3cc(Br)c4ccccc4c3N1O2
active: [1] 4.57% | [18] 3.11%
inactive: [19] 38.2% | [2] 34.4% | [4] 30.2% | [5] 24.4% | [6] 37% | [7] 47.5% | [10] 44.3% | [11] 40.3% | [12] 63.6% | [13] 53.5% | [14] 40.4% | [15] 15.7% | [17] 17.2%
